The list is not random: actives were taken first. Their share in the collection is about 18%.
RORg inh: qHTS for inhibitors of ROR gamma transcriptional activity | Nuclear receptor ROR-gamma (Mus musculus), P51450 | Drosophila S2 Gal4-RORgamma UAS-luciferase reporter, 20 h | Potency, µM (doses to about 53.6 µM), hits mostly inhibitors | hit rate 5.4% among 310,000 | AID 2551, 2010; note: nearly all actives have a fitted effect of over 60% in size
Target sequence (P51450 whole entry, looked up, the tested form may be a part): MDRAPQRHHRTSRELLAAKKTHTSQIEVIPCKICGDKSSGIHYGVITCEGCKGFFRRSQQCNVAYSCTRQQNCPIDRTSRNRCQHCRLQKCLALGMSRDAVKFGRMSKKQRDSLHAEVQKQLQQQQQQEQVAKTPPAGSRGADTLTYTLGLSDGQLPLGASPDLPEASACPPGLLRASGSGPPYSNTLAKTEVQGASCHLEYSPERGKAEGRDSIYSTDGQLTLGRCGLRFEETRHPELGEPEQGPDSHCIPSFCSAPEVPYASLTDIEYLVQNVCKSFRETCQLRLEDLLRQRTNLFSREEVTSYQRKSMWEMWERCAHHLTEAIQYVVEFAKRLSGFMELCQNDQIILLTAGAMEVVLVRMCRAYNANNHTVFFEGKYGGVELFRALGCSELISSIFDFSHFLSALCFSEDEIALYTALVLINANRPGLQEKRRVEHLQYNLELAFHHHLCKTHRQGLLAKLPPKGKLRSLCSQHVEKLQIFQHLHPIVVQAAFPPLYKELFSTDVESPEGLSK
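Stably transfected Drosophila Schneider cells are the test system, with ROR gamma fused to Gal4 and luciferase under UAS control; luminescence is read after 20 hr of 700 uM copper sulfate induction at ambient temperature.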
DT40 TDP1 no CPT: qHTS for Inhibitors of human tyrosyl-DNA phosphodiesterase 1 (TDP1): qHTS in cells in absence of CPT | DT40 Tdp1-/- hTDP1 cells, no CPT, ATP luminescence, 48 h | Potency, µM (titrated, usually from 46.2 µM), actives largely listed as inhibitors | hit rate 15% among 420,000 | AID 686978, 2013; note: nearly all actives have a fitted effect of over 55% in size
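Stably hTDP1-transfected Tdp1-null chicken DT40 cells were treated with library compounds minus camptothecin and grown for at least 48 hr at 37 °C, after which cellular ATP was quantified by luminescence.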
IL1B secr inh: qHTS for Inhibitors of Inflammasome Signaling: IL-1-beta AlphaLISA Primary Screen | activity change, % at 57.5 µM | hit rate 4.7% among 360,000 | THP-1 LPS/ATP IL-1B secretion, AlphaLISA, 16 h; stronger effect = lower value; in the data active = activity change below about -50%; inconclusive = mostly about -30% to -49%
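THP-1 cells pretreated 1 hr with compounds (up to 57.5 uM final), then stimulated with LPS (250 ng/mL final) plus ATP (1.25 mM final); secreted IL-1B measured by AlphaLISA after 16 hr, decreased signal indicating inhibition.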
VP16 counter: VP16 counterscreen qHTS for inhibitors of ROR gamma transcriptional activity; hit rate 3.5% among 310,000; Drosophila S2 Gal4-VP16 UAS-luciferase, luminescence, 20 h; Potency, µM (doses to about 53.6 µM), usual class: inhibitors; AID 2546, 2010;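 note: Gal4-VP16 expression switched on by copper sulfate through the metallothionein promoter; nearly all actives have a fitted effect of over 50% in size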
TDP1 cell CPT: qHTS for Inhibitors of human tyrosyl-DNA phosphodiesterase 1 (TDP1): qHTS in cells in presence of CPT. chicken DT40 Tdp1-/-;hTDP1 cells + 20 nM CPT, ATP luminescence, 48 h. Potency, µM (doses to about 46.2 µM), most hits filed as inhibitors. hit rate 12% among 420,000. AID 686979, 2013; note: nearly all actives have a fitted effect of over 55% in size
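Cell growth measured by CellTiter-Glo luminescence after a minimum 48 h, 37 C compound exposure with 20 nM CPT in Tdp1-knockout DT40 cells stably expressing hTDP1, seeded 400/well; qHTS titration format.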
LDHA inh: qHTS assay for inhibitors of human lactate dehydrogenase; L-lactate dehydrogenase A chain (Homo sapiens), P00338; purified LDHA, NADH/diaphorase-resazurin fluorescence; stronger effect = lower value; activity change, % (values are at about 110 or 230 µM); hit rate 0.15% among 480,000; AID 1347041, 2019; in the data active = activity change below about -30%; inconclusive = mostly about -25% to -30%
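Resorufin fluorescence (ex540/em590), read at 0 and 20 min after diaphorase/resazurin addition, reports the NADH left after a 5 min room-temperature reaction of 2 nM human LDH5 with 0.06 mM NADH and 0.2 mM pyruvate.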
Large screens that a line does not name were inactive. Unless noted, calls come from the whole dose curve; as a rule, active = well fitted curve in the direction sought with a large enough effect; inconclusive = small, poorly fitted or top-dose-only effect, or another doubt; inactive = no such curve, though single readings can be large; an effect the other way counts as inactive or inconclusive.

Cc1cc(C(=O)COC(=O)c2ccc[nH]c2=O)c(C)n1-c1ccc(F)cc1	RORg inh 10µM, DT40 TDP1 no CPT inconclusive, VP16 counter 7.08µM
O=c1[nH]n(-c2ccccc2)c(=O)c2ccccc12	none
C#CCOCCOCCOCCNc1nc(N2CCN(C(=O)CCCCCCCCCCNC(=O)[C@@H](CCSC)n3cc(CCO)nn3)CC2)nc(N2CCN(C(=O)CCCCCCCCCCNC(=O)[C@H](CO)n3cc(CCCCCN)nn3)CC2)n1	DT40 TDP1 no CPT inconclusive, IL1B secr inh -82, TDP1 cell CPT inconclusive (no result: RORg inh, VP16 counter)
CCOC(=O)c1c(C)[nH]c(C(=O)CN2C(=O)NC(C)(c3ccc(C)cc3)C2=O)c1C (configuration not stated)	DT40 TDP1 no CPT 23.1µM, VP16 counter inconclusive, TDP1 cell CPT inconclusive
COCCCC1CCN(C(=O)CCc2nnc(CCCCc3ccccc3)o2)CC1	RORg inh inconclusive, DT40 TDP1 no CPT 15µM, TDP1 cell CPT inconclusive
CN(C)C(=O)c1cccc(-c2cnc3c(NC=O)cc(-c4cccc(C(F)(F)F)c4)cn23)c1	DT40 TDP1 no CPT 8.2µM, TDP1 cell CPT 8.2µM (no result: RORg inh, VP16 counter)
CC(=O)c1cc2c(cc1NC(=O)CSc1nnc(C3CC3)o1)OCO2	none (no result: RORg inh, DT40 TDP1 no CPT, IL1B secr inh, VP16 counter, TDP1 cell CPT)
CCOc1cc2nc(-c3ccc(OC)c(OC)c3)nc(N3CCC(C)CC3)c2cc1OC	none (no result: RORg inh, DT40 TDP1 no CPT, IL1B secr inh, VP16 counter, TDP1 cell CPT)
CCN=C(NCC)SC1CC(=O)N(c2ccccc2)C1=O (configuration not stated)	none
C#CCOCCOCCOCCNc1nc(N2CCN(C(=O)CCCCCCCCCCNC(=O)[C@@H](CCC(=O)O)n3cc(CCCCCN)nn3)CC2)nc(N2CCN(C(=O)CCCCCCCCCCNC(=O)[C@H](CO)n3cc(CCCCCN)nn3)CC2)n1	IL1B secr inh inconclusive (no result: RORg inh, VP16 counter)
CC(C)NC(=O)C(C)Sc1nc(C(F)(F)F)nc2ccccc12 (configuration not stated)	none (no result: RORg inh, DT40 TDP1 no CPT, IL1B secr inh, VP16 counter, TDP1 cell CPT)
COc1ccc(C(C)(O)c2nc(-c3ccccc3)cs2)cc1 (configuration not stated)	DT40 TDP1 no CPT 13µM, TDP1 cell CPT 18.4µM (no result: RORg inh, VP16 counter)
O=C(NC(=S)NCCSc1ccccc1)c1cccnc1	RORg inh 12.6µM, VP16 counter inconclusive
CC1=NN(c2nc(C)cc(C)n2)C(=O)C1Cc1cccc(Cl)c1 (configuration not stated)	none (no result: RORg inh, DT40 TDP1 no CPT, IL1B secr inh, VP16 counter, TDP1 cell CPT)
N#CC(c1ccccc1O)N1N=C(c2ccccc2)CC1c1ccccc1 (configuration not stated)	RORg inh inconclusive, DT40 TDP1 no CPT 10µM, VP16 counter inconclusive, TDP1 cell CPT 18µM
Cc1ccccc1-c1csc(C(C)(O)c2ccccc2)n1 (configuration not stated)	none (no result: RORg inh, VP16 counter)
O=C(CSc1nc2ccccc2c(=O)n1Cc1ccco1)NCc1ccco1	DT40 TDP1 no CPT inconclusive, VP16 counter inconclusive, TDP1 cell CPT inconclusive
CC(c1ccc(S(C)(=O)=O)cc1)N(C)S(=O)(=O)c1cc(Cl)cc(Cl)c1 (configuration not stated)	none (no result: RORg inh, DT40 TDP1 no CPT, IL1B secr inh, VP16 counter, TDP1 cell CPT)
COc1ccc(NC(=S)N2CCC(c3ccc(C)cc3)C2)cc1 (configuration not stated)	RORg inh inconclusive, DT40 TDP1 no CPT inconclusive, VP16 counter inconclusive, TDP1 cell CPT inconclusive
Cc1nn(C)c(C)c1/C=N/NC(=O)CCn1nc(C)c([N+](=O)[O-])c1C	DT40 TDP1 no CPT inconclusive, VP16 counter 3.5µM
Cc1ccc([C@H]2C[C@@H](n3cc(COC(=O)c4ccccc4)nn3)[C@H](O)CN2C(=O)c2cccs2)cc1	DT40 TDP1 no CPT inconclusive (no result: RORg inh, VP16 counter)
CCOC(=O)C1=C(C)NC(SC)=C(C#N)C1CC(C)C (configuration not stated)	DT40 TDP1 no CPT 3.7µM, IL1B secr inh inconclusive, TDP1 cell CPT 3.7µM
Cc1ccc2oc(-c3ccc(C)c(NC(=S)NC(=O)c4cccs4)c3)nc2c1	RORg inh 7.1µM, DT40 TDP1 no CPT inconclusive, VP16 counter 7.1µM, TDP1 cell CPT inconclusive
CC(=O)OCCNc1cc(Sc2nc3ccccc3[nH]2)c2nonc2c1[N+](=O)[O-]	DT40 TDP1 no CPT 4.1µM, IL1B secr inh -101, TDP1 cell CPT 2.3µM

Bioassay records from PubChem.
